An excerpt weighted towards active compounds, which were near 1.2% of everything screened.
TrxR1 substrate: rat thioredoxin reductase 1 substrate activity. Potency, µM (series often up to 114 µM), for the others: at the highest dose activity change, negative = substrate turnover. O89049. purified TrxR1 substrate turnover, NADPH consumption readout. hit rate 0.01% among 390,000; further: nearly all actives have a fitted effect of over 50% in size
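Rat TrxR1, dispensed at 90 nM, was prereduced with 400 uM NADPH (final) for 5 min at ~22 deg C, then incubated with compound 15 min before 400 uM selenite. A first-read NADPH fluorescence drop versus no-compound background flagged substrates.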
GALK inhibitor: galactokinase (human) inhibition. P51570. Purified GALK, Kinase-Glo residual ATP luminescence. Potency, µM (titrated, usually from 57.5 µM), without a hit: at the top dose activity change, negative = inhibition, actives largely listed as inhibitors. hit rate 0.007% among 270,000. AID 1868
Target sequence (P51570 whole entry, looked up): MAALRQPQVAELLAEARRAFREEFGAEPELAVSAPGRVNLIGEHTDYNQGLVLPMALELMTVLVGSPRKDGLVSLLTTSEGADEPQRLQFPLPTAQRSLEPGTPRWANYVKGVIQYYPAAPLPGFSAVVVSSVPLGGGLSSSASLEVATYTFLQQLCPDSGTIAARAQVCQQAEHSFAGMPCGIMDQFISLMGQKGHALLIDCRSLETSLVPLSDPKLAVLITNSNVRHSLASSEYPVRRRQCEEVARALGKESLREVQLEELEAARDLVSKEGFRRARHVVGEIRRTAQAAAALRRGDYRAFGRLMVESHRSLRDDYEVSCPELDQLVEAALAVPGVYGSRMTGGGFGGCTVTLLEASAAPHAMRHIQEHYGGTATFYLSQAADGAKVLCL
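5 nM enzyme, 35 uM ATP, 100 uM galactose, 20 mM HEPES pH8.0, 5 mM MgCl2; 1 h RT; residual ATP by Kinase-Glo Plus luminescence, qHTS format.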
NPSR antag: neuropeptide S receptor (human) antagonism, cAMP | CHO-NPSR cells, cAMP TR-FRET, antagonist mode | Potency, µM (top dose mostly 38.3 µM), for inactives: at the highest dose activity change, negative = inhibition, usual class: inhibitors | hit rate 1% among 220,000 | AID 1461; further: nearly all actives have a fitted effect of over 50% in size
rTrxR1 inhibitor: blocks rat thioredoxin reductase 1. recombinant rTrxR1, NADPH fluorescence consumption, selenite substrate. hit rate 1% among 390,000. Potency, µM (doses to about 114 µM), without a hit: at the highest dose activity change, negative = inhibition, actives largely listed as inhibitors. AID 588453; further: nearly all actives have a fitted effect of over 65% in size
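Rat TrxR1 (90 nM in the dispensed reagent) was pre-reduced with 400 uM NADPH for 5 min at room temperature, then incubated with compound for 15 min. After 400 uM selenite was added, NADPH fluorescence (Ex 340/Em 450 nm) was followed for 8 min.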
* = called active by the depositor; ? = inconclusive; . = not tested or not shown; [ ] = remark or other dose. The call rests on the fitted dose curve; in most records, active means well fitted curve in the direction sought with a large enough effect; inconclusive means small, poorly fitted or top-dose-only effect, or another doubt; inactive means no such curve, though single readings can be large; an effect the other way counts as inactive or inconclusive. On the % scale 0 is the no-effect control and ±100 the full control effect; potency means the concentration at half of the fitted maximal effect.

SMILES	TrxR1 substrate	GALK inhibitor	NPSR antag	rTrxR1 inhibitor
Oc1c(C(c2ccccc2F)N2CCCCC2)sc2nc(-c3ccco3)nn12 (stereo unspecified)	2.3%[57.1 µM]	.	.	1.2%[57.1 µM]
O=C(N/N=C/c1ccncc1)c1ccccc1[N+](=O)[O-]	-22.1%[57.1 µM]	0.0%	20.9%	13.0%[57.1 µM]
COc1cccc(-c2nc(CS(=O)CC(=O)NCCc3ccccc3)c(C)o2)c1 (stereo unspecified)	-6.6%	-8.0%	.	28.2µM*
CCN(CC)CC(=O)Nc1sc(C)cc1C(=O)c1ccccc1	-8.4%	-0.2%	.	-7.9%[57.1 µM]
Cc1nc(C#N)nc(Oc2ccccc2)c1Cl	2.5%	.	.	0.7%
COc1ccc(CCNC(=O)c2c([S-])n(-c3ccc(C)cc3)c3cccc[n+]23)cc1	-0.7%	-4.6%	-41.8%	18.4%
COc1cc(C2Nc3cccc4cccc(c34)N2)ccc1OC(C)=O	1.2%	0.7%	-11.7%[46.1 µM]	10µM*
Cc1cc(OCC(=O)NCC2(N3CCOCC3)CCCCC2)ccc1Cl	-1.8%	.	.	2.3%
CCCCSc1cnn(-c2ccccc2)c(=O)c1SCCCC	2.7%	0.0%	12.6µM*	28.0%
Cc1ccc2cc(CN(CCCN3CCOCC3)C(c3nnnn3Cc3ccco3)C(C)C)c(=O)[nH]c2c1C (stereo unspecified)	-3.5%	.	.	10µM*
CN(C)c1ccc(Cn2ccc3ccccc32)cc1	-6.6%	.	.	5.1%
COCCn1c(CNC(=O)c2cccc(N(C)C)c2)nc2cccnc21	2.4%[57.1 µM]	.	.	25.2%[57.1 µM]
Cc1cc(C)n(-c2nc(Nc3ccccc3C(F)(F)F)nc(-n3nc(C)cc3C)n2)n1	-2.0%[57.1 µM]	0.6%	0.316µM*	-12.1%[57.1 µM]
COc1ccc(Cl)cc1C(Nc1cccnc1)c1ccc2cccnc2c1O (stereo unspecified)	3.1%[57.1 µM]	-0.6%	-5.9%	3.98µM*
O=C1CCCC2(O)C1C(c1cccc(Br)c1)NC(=O)N2Cc1ccccc1 (stereo unspecified)	10.8%	0.5%	-10.3%[46.1 µM]	15.8µM*
Cc1[nH]c2ccccc2c1C1=CC(=O)C=CC1=O	4.8%	.	.	25.1µM*
CN(C)CCCNC(=O)C1CCNCC1	-5.7%	-3.9%	15.3%[46.1 µM]	70.8µM*
CN(C)c1ccc(C(I)C(I)c2ccnc3ccccc23)cc1 (stereo unspecified)	2.2%	.	.	?
CCOC(=O)c1noc2ncnc(N3CCN(c4cccc(C(F)(F)F)c4)CC3)c12	-0.5%[57.1 µM]	.	.	13.9%[57.1 µM]
C=C1CC(COc2cc(=O)oc3ccccc23)(c2ccccc2)OC1=O (stereo unspecified)	-7.4%	.	.	31.6µM*
C=C(c1nc2ccccc2s1)C1Cc2cccc3c2N(CCC3)C1 (stereo unspecified)	-8.4%	.	.	26.6%
O=C(N/N=C/C=C\c1ccco1)c1cccnc1	-10.7%	-0.7%	-13.1%[46.1 µM]	?
CCc1cc2cc3c(cc2nc1SCC(=O)Nc1c[nH]c(=O)[nH]c1=O)OCO3	-1.9%	-3.0%	.	15.1%
COc1ccc2c(C)c(CC(=O)N3CCN(C(=O)C4COc5ccccc5O4)CC3)c(=O)oc2c1 (stereo unspecified)	-5.8%	-4.1%	.	25.8%
CC1(C)c2ccccc2N2CCC(=O)NC21/C=C/c1ccco1 (stereo unspecified)	-3.4%	0.7%	-5.4%[46.1 µM]	39.8µM*
SMILES	TrxR1 substrate	GALK inhibitor	NPSR antag	rTrxR1 inhibitor
O=C(CCc1ccccc1)NN1C(=O)C2C3C=CC(O3)C2C1=O (stereo unspecified)	-8.4%	-0.1%	23.1%	44.7µM*
CC(=O)Nc1ccc(NC2=C(Cl)C(=O)c3ccccc3C2=O)cc1	-0.4%[57.1 µM]	-2.4%	10µM*	0.562µM*
Cc1oc(-c2ccc(Cl)cc2)nc1CS(=O)CC(=O)NCc1ccccn1 (stereo unspecified)	-2.6%	-3.6%	.	17.8µM*
Cc1cccc(N2C(=O)CC(Sc3ncn[nH]3)C2=O)c1 (stereo unspecified)	-3.8%	-0.3%	11.7%	20µM*
O=C(NP(=O)(N1CCCC1)N1CCCC1)C1=C(N2CCOCC2)/C(=C/c2cccc([N+](=O)[O-])c2)CC1	6.0%[57.1 µM]	2.7%	-15.8%	-17.5%[57.1 µM]
COc1ccc([C@H]2[C@H](C(=O)OC(C)(C)C)N3N=Cc4ccccc4C3C23C(=O)c2ccccc2C3=O)c(OC)c1 (stereo partly specified)	-7.5%	2.2%	-21.1%	-35.1%
CCC/C=C1/CCCOC(C(=O)NCc2ccc(C)o2)(C(F)(F)F)C1 (stereo unspecified)	-8.7%	.	.	12.6µM*
O=C(O)c1cc(-c2ccc3c(c2)OCO3)nc2ccc(Br)cc12	-3.7%	-4.0%	6.31µM*	-32.6%
CN1CCN(C2=C(NS(=O)(=O)c3cccs3)C(=O)c3ccccc3C2=O)CC1	-1.8%	-0.5%	-50.5%	-10.4%
O=C(NC(=S)Nc1cccc2cc(O)ccc12)c1ccccc1Br	-3.8%	-11.0%	.	50.1µM*
CCOC(=O)c1sc2ccccc2c1S(=O)(=O)Nc1ccc(N(C)C)cc1	1.2%[57.1 µM]	.	.	12.4%[57.1 µM]
COc1cc2[nH]c(=O)n(Cc3ccc(C(=O)N4CCN(c5cccc(C)c5C)CC4)cc3)c(=O)c2cc1OC	14.4%[2.29 µM]	.	.	16.2%
COc1ccc(CCNC(=O)c2ccc(CN3CCC(Cc4ccccc4)CC3)cc2)cc1	-4.0%	1.0%	5.5%	0.8%
CCCc1nc2ccccc2c(C(=O)OCC(=O)Nc2ccc(S(=O)(=O)N3CCOCC3)cc2)c1CC	-6.9%	-1.1%	10µM*	-1.1%
O=C(/C=C/c1ccco1)Nc1ccc2nn(-c3ccccc3)nc2c1	-4.8%	-0.5%	-16.5%	56.2µM*
O=C(O)/C=C/C(=O)Nc1ccc(Oc2ncnc3cc(Cl)ccc23)nc1	3.7%	4.0%	7.3%	56.2µM*
c1coc(C2Nc3cccc4cccc(c34)N2)c1	.	-2.0%	-7.0%[46.1 µM]	.
CSCCC(NC(C)=O)C(=O)Oc1ccc2c3c(c(=O)oc2c1)CCCC3 (stereo unspecified)	583.0%	-0.5%	-6.4%[46.1 µM]	50.1µM*
Cc1nc(N2CCOCC2)c2c(C(=O)NCCc3ccccc3)c(C)oc2n1	-4.2%	.	.	17.7%
Cc1cc(C)c2c(NC(=O)CCl)nn(C)c2n1	23.3%	-1.0%	-5.4%	?
O=C1N=C(N2CCOCC2)S/C1=C/c1ccc(-c2ccccc2Cl)o1	-15.9%	-0.4%	0.1%[46.1 µM]	-15.8%
CC[C@@]1(c2cccc(C)c2)C(=O)N(C(=O)OC)N1C(=O)OC	4.5%	.	.	2µM*
O=C(NC1CC(=O)N(c2cccc(F)c2)C1)c1ccc(S(=O)(=O)N2CCOCC2)cc1 (stereo unspecified)	-0.4%[57.1 µM]	.	.	10.1%[57.1 µM]
CCOC(=O)c1nnsc1Nc1ccc(C)c(C)c1	0.7%	0.3%	-2.4%	18.0%
CCOc1ccc(/C=C/c2ccc3ccccc3[n+]2C)cc1OCC	-12.0%	.	.	?
C#CCOCCOCCOCCNc1nc(N2CCN(C(=O)[C@H](CCCCN)n3cc(CN)nn3)CC2)nc(N2CCN(C(=O)[C@H](CCCCN)n3cc([C@@H](N)[C@H](C)CC)nn3)CC2)n1	12.3%	.	.	44.7µM*
O=C(Nc1ccccc1)c1sc2cc(C(F)(F)F)cnc2c1-c1cccs1	4.5%[57.1 µM]	2.5%	10µM*	-56.6%
CN(C)CCCNC(=O)c1cc(C(=O)C2CCCCC2)c[nH]1	6.4%[57.1 µM]	1.5%	7.0%	17.0%
O=C/C=C/c1c(-c2ccccc2)cc2oc3ccccc3cc1-2	-5.0%	6.4%	.	44.7µM*
